The source made the active and inactive calls.

Results on four compounds are retold here after PubChem BioAssay.

A short description of experiment [1]: optical density shifts of acrAB sulA E. coli – strain DRC41, OD650, 48 h, E. coli filamentation inducer project, primary screen (AID 1152).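 Further: E. coli MC1000 strain DRC41 lacking acrAB efflux pump and sulA.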 The conditions noted are these: higher = more signal, called active from +8 up or from −8 down.
Experiment [2] can be described thus: probe aLefty1 binding on compound microarray – biochemical, small-molecule microarray, 635/667 nm fluorescence, primary screen (AID 1153).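 Further: score merges spot fluorescence with signal-to-noise ratio from the scanned slide images.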 The conditions noted are these: higher = more signal.
Experiment [3] is described as follows: plasmodial surface anion channel blockers, osmotic lysis – cell-based, P. falciparum Indochina, OD700, 1 h, primary screen (AID 1154). The conditions noted are these: P. falciparum Indochina infected RBC osmotic lysis, higher = more signal, called active from +8 up or from −8 down.
Experiment [4] in a line: plasmodial surface anion channel blockers, osmotic lysis – cell-based, P. falciparum Indochina, OD700, 2 h, primary screen (AID 1155).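 Further: lysis reports solute entry through the parasite surface anion channel PSAC.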 Particulars: P. falciparum Indochina infected erythrocytes, higher = more signal, called active from +8 up or from −8 down.
Experiment [5] is described as follows: changes in parasitized red cell lysis, either direction – P. falciparum Indochina, OD700, 3 h, PSAC antagonist project, primary screen (AID 1156). The conditions noted are these: P. falciparum-infected erythrocytes, osmotic lysis, higher = more signal, called active from +8 up or from −8 down.
Experiment [6] can be described thus: plasmodial surface anion channel blockers, osmotic lysis – cell-based, P. falciparum Indochina, OD700, 18 h, primary screen (AID 1157). The conditions noted are these: P. falciparum Indochina infected erythrocytes, osmotic lysis OD700, 18 h; higher = more signal, called active from +8 up or from −8 down.
The nature of experiment [7]: S6 kinase pathway phospho-S6 level changes – cell-based, A549, cytoblot, luminescence, serum-stimulated, primary screen (AID 1158).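 Further: serum-stimulated A549 lung adenocarcinoma cells; signal is phosphorylated S6 detected by cytoblot immunostaining with HRP secondary.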 The conditions noted are these: 5 h, higher = more signal.
In experiment [8] the target is NADPH oxidase 2 (Homo sapiens) (UniProt P04839). The experiment can be described thus: compounds shifting NOX2 Amplex Red fluorescence – cell-based, HEK293-NOX2, PMA-stimulated, NOX inhibitor project, primary screen (AID 1159). Further: test concentration not given here. Particulars: 45 min, higher = more signal, called active from +8 up or from −8 down.
Sequence of NADPH oxidase 2 (Homo sapiens) (P04839 whole entry, looked up): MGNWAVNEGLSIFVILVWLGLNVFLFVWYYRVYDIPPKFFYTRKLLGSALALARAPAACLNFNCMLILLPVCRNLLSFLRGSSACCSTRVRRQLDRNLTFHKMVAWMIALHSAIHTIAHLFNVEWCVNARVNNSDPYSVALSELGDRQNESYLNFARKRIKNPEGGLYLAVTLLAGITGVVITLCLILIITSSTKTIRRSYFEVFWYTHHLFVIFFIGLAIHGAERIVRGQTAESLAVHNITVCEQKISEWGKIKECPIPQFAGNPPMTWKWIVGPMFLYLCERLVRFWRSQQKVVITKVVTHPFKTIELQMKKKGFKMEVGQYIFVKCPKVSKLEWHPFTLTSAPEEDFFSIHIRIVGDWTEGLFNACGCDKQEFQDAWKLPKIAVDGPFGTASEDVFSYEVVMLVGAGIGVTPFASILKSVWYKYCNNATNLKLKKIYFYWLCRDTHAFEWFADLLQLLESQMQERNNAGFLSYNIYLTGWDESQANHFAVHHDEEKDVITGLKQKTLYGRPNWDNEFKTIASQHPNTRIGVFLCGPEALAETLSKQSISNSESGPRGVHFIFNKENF
Experiment [9] concerns the target NADPH oxidase 4 (Homo sapiens) (UniProt Q9NPH5). The experiment can be described thus: compounds shifting NOX4 Amplex Red fluorescence – cell-based, HEK293-NOX4, tetracycline-induced, NOX inhibitor project, primary screen (AID 1160). The conditions noted are these: HEK293-NOX4, Amplex Red H2O2 fluorescence, 45 min; higher = more signal, called active from +8 up or from −8 down.

The target of experiment [10] is NADPH oxidase 5 (Homo sapiens) (UniProt Q96PH1). The experiment can be described thus: compounds shifting NOX5 Amplex Red fluorescence – cell-based, HEK293-NOX5, NOX inhibitor project, primary screen (AID 1161). Particulars: HEK293-NOX5, ionomycin, 45 min, higher = more signal.
Sequence of NADPH oxidase 5 (Homo sapiens) (Q96PH1 whole entry, looked up): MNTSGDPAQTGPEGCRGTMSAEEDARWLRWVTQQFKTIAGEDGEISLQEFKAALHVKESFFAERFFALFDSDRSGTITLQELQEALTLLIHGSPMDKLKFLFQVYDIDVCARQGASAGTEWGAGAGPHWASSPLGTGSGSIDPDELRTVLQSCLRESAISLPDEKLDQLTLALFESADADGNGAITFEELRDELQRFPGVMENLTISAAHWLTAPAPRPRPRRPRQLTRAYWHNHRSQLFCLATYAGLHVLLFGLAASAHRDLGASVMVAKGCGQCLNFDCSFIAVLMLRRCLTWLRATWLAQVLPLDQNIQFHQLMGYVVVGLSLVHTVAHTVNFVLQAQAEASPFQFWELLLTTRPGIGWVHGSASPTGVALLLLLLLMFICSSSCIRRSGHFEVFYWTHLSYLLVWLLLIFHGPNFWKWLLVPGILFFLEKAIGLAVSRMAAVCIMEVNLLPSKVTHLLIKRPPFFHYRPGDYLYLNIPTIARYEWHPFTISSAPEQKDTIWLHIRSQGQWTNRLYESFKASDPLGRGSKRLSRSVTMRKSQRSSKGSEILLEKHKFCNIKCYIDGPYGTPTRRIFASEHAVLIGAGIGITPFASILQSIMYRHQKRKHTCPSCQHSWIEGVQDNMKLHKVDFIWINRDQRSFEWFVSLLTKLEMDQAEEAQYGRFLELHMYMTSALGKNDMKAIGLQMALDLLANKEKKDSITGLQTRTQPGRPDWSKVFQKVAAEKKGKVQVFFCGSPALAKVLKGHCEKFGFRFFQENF
A short description of experiment [11]: compound effects on lung adenocarcinoma cell viability – A549, calcein-AM fluorescence, 48 h, basal, profiling panel (AID 1162). Further: test concentration not given here. The conditions noted are these: higher = more signal.
Experiment [12] in a line: compound effects on differentiated 3T3-L1 adipocyte viability – cell-based, 3T3-L1 adipocytes, calcein-AM fluorescence, 48 h, basal, profiling panel (AID 1163). Further: test concentration not given here. The conditions noted are these: 3T3-L1 adipocytes viability, higher = more signal.
Experiment [13] in a line: compound effects on hepatocellular carcinoma cell viability – HepG2, calcein-AM fluorescence, 48 h, basal, profiling panel (AID 1164). Further: test concentration not given here. Particulars: higher = more signal.
Experiment [14] can be described thus: compound effects on multiple myeloma cell viability – MM1S, calcein-AM fluorescence, 48 h, basal, profiling panel (AID 1165). Further: test concentration not given here. The conditions noted are these: higher = more signal.
Experiment [15] is described as follows: calcein-AM signal in unstimulated myeloma cells – cell-based, calcein-AM fluorescence, 48 h, PK04 Diversity Set, profiling panel (AID 1166).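 Further: cells grown under basal conditions without added stimulus; test concentration not given here.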 Particulars: RPMI8226 myeloma viability, higher = more signal.
A short description of experiment [16]: JC-1 mitochondrial signal, unstimulated HepG2 cells – cell-based, JC-1 fluorescence, 24 h, 100 nL compound, profiling panel (AID 1167). Further: test concentration not given here. Particulars: HepG2 mitochondrial potential, higher = more signal.
A short description of experiment [17]: JC-1 mitochondrial signal, unstimulated adipocytes – cell-based, JC-1 fluorescence, 3T3-L1 adipocytes, 24 h, 100 nL compound, profiling panel (AID 1168). Further: test concentration not given here. The conditions noted are these: JC-1 mitochondrial fluorescence, higher = more signal, called active from +8 up or from −8 down.
Experiment [18] is described as follows: JC-1 mitochondrial signal, unstimulated myeloma cells – cell-based, JC-1 fluorescence, RPMI8226, 24 h, 100 nL compound, profiling panel (AID 1169). Further: test concentration not given here. The conditions noted are these: JC-1 mitochondrial potential fluorescence, higher = more signal.
Experiment [19] can be described thus: JC-1 mitochondrial signal, unstimulated MM1S myeloma – cell-based, JC-1 fluorescence, 24 h, 100 nL compound, profiling panel (AID 1170). Further: test concentration not given here. The conditions noted are these: MM1S mitochondrial potential, higher = more signal.
Experiment [20] can be described thus: resazurin metabolic signal in A549 cells – cell-based, resazurin fluorescence, 24 h, PK04 Diversity Set, profiling panel (AID 1171). Further: test concentration not given here. Particulars: A549 viability, higher = more signal, called active from +8 up or from −8 down. (Alamar Blue is a resazurin reagent that responds to reducing activity.)

Sequence of NADPH oxidase 4 (Homo sapiens) (Q9NPH5 whole entry, looked up): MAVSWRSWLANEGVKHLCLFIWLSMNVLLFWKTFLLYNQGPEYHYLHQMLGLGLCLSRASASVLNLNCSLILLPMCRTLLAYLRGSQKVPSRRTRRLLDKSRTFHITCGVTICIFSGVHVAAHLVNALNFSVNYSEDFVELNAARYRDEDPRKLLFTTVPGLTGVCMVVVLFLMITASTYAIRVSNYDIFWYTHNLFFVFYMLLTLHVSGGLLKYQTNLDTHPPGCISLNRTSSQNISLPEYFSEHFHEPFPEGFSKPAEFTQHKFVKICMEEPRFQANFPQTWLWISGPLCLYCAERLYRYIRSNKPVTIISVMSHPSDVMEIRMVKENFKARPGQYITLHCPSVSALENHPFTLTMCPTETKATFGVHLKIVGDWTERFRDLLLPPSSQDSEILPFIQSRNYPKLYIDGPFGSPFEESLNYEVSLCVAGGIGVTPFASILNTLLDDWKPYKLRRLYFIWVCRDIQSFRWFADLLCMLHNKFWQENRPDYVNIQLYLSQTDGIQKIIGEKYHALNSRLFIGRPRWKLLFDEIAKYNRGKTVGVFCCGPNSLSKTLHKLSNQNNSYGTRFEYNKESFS

For `CCCCC#C[C@@H]1C=C[C@H](Oc2ccc(C(=O)OC)cc2)[C@@H](COC(=O)OCC)O1`, the z-score in [1] is 0.0015 (inactive); in [3], 5.53 (inactive); in [4], 1.38 (inactive); in experiment [5], 0.77 (inactive); in experiment [6], 0.0033 (inactive); in experiment [7] it was 0.164. For the same compound, the z-score in [8] was 1.82 (inactive); in experiment [9], 0.725 (inactive); in [10], 1.03; in experiment [11], -1.07; in experiment [12], 0.416; in experiment [13], -3.26. Besides, the z-score is -3.56 in experiment [14]; -3.46 in experiment [15]; -0.918 in experiment [16]; 0.281 (inactive) in [17]; -0.614 in experiment [18]; -1.95 in [19]. The z-score in experiment [20] was 0.313 (inactive). In experiment [2], this compound came in with a composite z-score of -0.0559.
On to `CC(CCN1CCCCc2nc(C)c(C)cc21)=NO[C@H](C)c1cn([C@H](CO)Cc2ccccc2)nn1`, for which the z-score in experiment [1] was 0.285 (inactive); in [3] it was 2.87 (inactive); in experiment [4], 1.16 (inactive); in [5], 0.758 (inactive); in experiment [6], 0.589 (inactive); in experiment [7], -0.286. The z-score is -0.939 (inactive) in experiment [8]; 0.0532 (inactive) in [9]; 0.477 in experiment [10]; 0.277 in experiment [11]; 0.72 in experiment [12]; -0.386 in experiment [13]. The z-score is 0.607 in experiment [14]; -1.4 in experiment [15]; -0.969 in [16]; -2.1 (inactive) in [17]; 0.686 in [18]; -0.457 in experiment [19]. Besides, the z-score in experiment [20] was -0.0266 (inactive). Also, the composite z-score in experiment [2] was -0.0162.
For the compound `O=C(NN=C1C[C@@H](O)[C@@H](O)[C@@H]2[C@@H]3C(=O)N(C4CCCCC4)C(=O)[C@@H]3CC[C@@H]12)OCc1ccccc1`, the z-score in experiment [1] was 0.536 (inactive); in experiment [3], 4.15 (inactive); in [4], 0.586 (inactive); in experiment [5] it was 0.228 (inactive); in experiment [6] it was 0.229 (inactive); in experiment [7] it was -0.146. The z-score in [8] is -0.457 (inactive); in experiment [9], -0.223 (inactive); in experiment [10], 0.118; in [11] it was 0.225; in experiment [12] it was 0.487; in experiment [13], 0.621. Also, the z-score in experiment [14] was 0.495; in experiment [15], -0.697; in experiment [16], -0.502; in experiment [17] it was -0.247 (inactive); in experiment [18] it was -0.369; in experiment [19], -0.309. For the same compound, the z-score in [20] is -0.24 (inactive). This compound came in with a composite z-score in experiment [2] of -0.407.
For `COc1cccc([C@H]2Oc3ccc(OC)cc3C(=NOC[C@@H](O)[C@H]3O[C@@H]4OC(C)(C)O[C@@H]4[C@H]3O)[C@@H]2O)c1`, the z-score in experiment [1] is -0.0985 (inactive); in experiment [3], 5.05 (inactive); in experiment [4] it was 0.458 (inactive); in experiment [5], -0.128 (inactive); in experiment [6], 0.537 (inactive); in experiment [7], -0.512. In addition, the z-score was -0.895 (inactive) in experiment [8]; -0.776 (inactive) in experiment [9]; -0.23 in experiment [10]; -0.0077 in experiment [11]; 0.568 in [12]; -1.49 in [13]. In addition, the z-score was -0.174 in experiment [14]; -0.684 in [15]; -1.27 in [16]; -0.751 (inactive) in experiment [17]; -0.578 in experiment [18]; 0.49 in experiment [19]. For the same compound, the z-score in experiment [20] is -0.794 (inactive). The same compound returned a composite z-score in experiment [2] of -0.387.
